Where “and” joins values, the source holds several entries; their conditions need not be identical. Equal values may be shown once. Results filed as inconclusive are left out. Calls of active or inactive are those of the source. Calls follow the shape of the dose curve; as a rule, active = well fitted curve in the direction sought with a large enough effect; inconclusive = small, poorly fitted or top-dose-only effect, or another doubt; inactive = no such curve, though single readings can be large; an effect the other way counts as inactive or inconclusive.
How the values were obtained:
[1] = biological target: Cytochrome P450 3A7 (Homo sapiens) (UniProt P24462); assay: Cytochrome P450 family 3 subfamily A member 7 (CYP3A7) small molecule antagonists: luciferase biochemical qHTS assay (AID 1963596); also: % is scaled to controls: 0 for no effect and ±100 for the full control effect; nearly all actives have a fitted effect of over 40% in size
Chain of Cytochrome P450 3A7 (Homo sapiens) (P24462 whole entry, looked up): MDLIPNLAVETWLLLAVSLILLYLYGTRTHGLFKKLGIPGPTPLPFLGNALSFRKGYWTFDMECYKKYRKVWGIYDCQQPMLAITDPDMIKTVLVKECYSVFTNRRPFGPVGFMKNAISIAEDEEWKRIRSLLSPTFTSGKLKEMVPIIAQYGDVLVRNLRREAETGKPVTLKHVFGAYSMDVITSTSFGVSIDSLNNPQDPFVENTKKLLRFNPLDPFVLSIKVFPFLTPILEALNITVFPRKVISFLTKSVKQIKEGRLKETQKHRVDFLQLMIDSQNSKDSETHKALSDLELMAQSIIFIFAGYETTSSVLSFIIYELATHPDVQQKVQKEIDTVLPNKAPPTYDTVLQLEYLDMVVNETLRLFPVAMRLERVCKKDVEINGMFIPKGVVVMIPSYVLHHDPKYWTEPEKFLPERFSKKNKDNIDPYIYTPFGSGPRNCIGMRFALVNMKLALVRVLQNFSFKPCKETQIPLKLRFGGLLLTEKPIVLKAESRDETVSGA
In short: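 P450-Glo luminescent assay: CYP3A7 enzyme converts a proluciferin substrate to luciferin, detected by luciferase reagent; light proportional to activity. Compounds in DMSO preincubated 10 min with enzyme-substrate mix at room temperature, then NADPH regeneration added for 1 h.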

[2] = Viability qHTS for spleen associated tyrosine kinase inhibitor (SYKi) naive MV4-11 cells (AID 1963823); also: nearly all actives have a fitted effect of over 40% in size; also: potency is read from the fitted curve at half-maximal effect
In short: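 In this viability screen, compounds acted on SYK inhibitor naive MV4-11 cells for three days (72 hr, 37 C). Remaining viable cells were measured by CellTiter-Glo luminescence following a 10 min room-temperature development.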

[3] = Viability qHTS for spleen associated tyrosine kinase inhibitor (SYKi) drug resistant MV4-11 cells (AID 1963824); also: nearly all actives have a fitted effect of over 35% in size; also: potency is read from the fitted curve at half-maximal effect
In short: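 SYK inhibitor-resistant MV4-11 AML cells, 500 per well, added to predispensed compounds and incubated 72 hr at 37 C, 5% CO2. Viability measured by CellTiter-Glo luminescence after 10 min at room temperature.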

[4] = Cellular viability qHTS for adrenocortical cancer (ACC) cell line SW-13 (AID 1963989); conditions: SW-13 ACC cells viability, CellTiter-Glo, 48 h; activity (max response): active compounds read low; also: nearly all actives have a fitted effect of over 65% in size; also: potency is read from the fitted curve at half-maximal effect;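 as to activity (max response): cells grown in serum-free medium with ITS supplement; % is scaled to controls: 0 for no effect and ±100 for the full control effect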
In short: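 Here, serum-free SW-13 cultures were dosed up to 46 uM. Following 48 h, ATP-dependent luminescence (CellTiter-Glo) reported viable cells, and logistic modeling produced IC50 values.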

[5] = Quantitative highthroughput screen to assess conditional lethalithy of SEM cells grown in Human Plasma-Like Medium with dialyzed fetal bovine serum (HPLM+ds) (AID 1963882); also: potency is read from the fitted curve at half-maximal effect; nearly all actives have a fitted effect of over 35% in size
In short: (§1)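 Each medium arm—HPLM with 10% dialyzed FBS, or RPMI1640 with 5 mM glucose and 10% untreated or dialyzed FBS—was screened against an 11-point, 3-fold compound titration for 48 h at 37 °C, with CellTiter-Glo luminescence as endpoint.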

[6] = Quantitative highthroughput screen to assess conditional lethalithy of SEM cells grown in RPMI1640 with unreated serum (RPMI+s) (AID 1963883); also: potency is read from the fitted curve at half-maximal effect; nearly all actives have a fitted effect of over 35% in size
In short: as §1

[7] = Cellular viability qHTS for adrenocortical cancer (ACC) cell line NCI-H295R (AID 1963990); also: nearly all actives have a fitted effect of over 60% in size; also: potency is read from the fitted curve at half-maximal effect
In short: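 Viability of NCI-H295R after 48 h of treatment (final up to 46 uM) measured through cellular ATP luminescence.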

[8] = Quantitative highthroughput screen to assess conditional lethalithy of P12 Ichikawa cells grown in Human Plasma-Like Medium with dialyzed fetal bovine serum (HPLM+ds) (AID 1963879); conditions: Potency: viability; also: potency is read from the fitted curve at half-maximal effect; nearly all actives have a fitted effect of over 35% in size
In short: as §1

[9] = Quantitative highthroughput screen to assess conditional lethalithy of SEM cells grown in RPMI1640 with dialyzed fetal bovine serum (RPMI+ds) (AID 1963884)
In short: as §1

CN(C)CCN(Cc1ccsc1)c1ccccn1
inactive: Potency [1] | Potency [2] | Potency [3] | activity (max response) [4] 6.67%

OC1(c2ccc(Cl)cc2)CCNCC1
inactive: Potency [1] | Potency [2] | Potency [3] | activity (max response) [4] 11.1%

C[C@@H]1CCNC(=O)c2cc3ccc(C(=O)Nc4nc5ccccc5n4CCCN(C)C)cc3n21
inactive: Potency [1]
active: Potency [2] 662 nM | Potency [3] 820 nM | Potency [4] 25.1 µM

CC(=O)N/N=C/c1ccc([N+](=O)[O-])o1
inactive: Potency [1] | activity (max response) [4] 2.1%
active: Potency [2] 18800 nM | Potency [3] 23700 nM

C[C@@H](O)[C@H]1C(=O)N2C(C(=O)O)=C([C@H]3CCCO3)S[C@H]12
inactive: Potency [1] | Potency [2] | Potency [3] | activity (max response) [4] 12.4%

O=c1ccc2ccccc2o1
inactive: Potency [1] | Potency [2] | Potency [3] | activity (max response) [4] -0.445%

O=c1[nH]c(=O)n([C@H]2C[C@H](O)[C@@H](CO)O2)cc1F
inactive: Potency [1]
active: Potency [2] 29.9 nM and 83.3 nM | Potency [3] 105 nM | Potency [4] 3.66 µM and 3.55 µM

CCOc1ccc(NC(=O)CC(C)O)cc1 (stereo not drawn)
inactive: Potency [1] | Potency [2] | Potency [3] | activity (max response) [4] -9.31%

Cn1cc(-c2ccc3c(c2)CCN3C(=O)Cc2cccc(C(F)(F)F)c2)c2c(N)ncnc21
active: Potency [2] 731 nM | Potency [3] 2.06 µM and 4.68 µM
inactive: Potency [1] | activity (max response) [4] -1.75%

c1ccc2c(-c3cnn4cc(-c5ccc(N6CCNCC6)cc5)cnc34)ccnc2c1
active: Potency [2] 525 nM | Potency [3] 833 nM | Potency [5] 2.64 µM | Potency [6] 5.26 µM | Potency [4] 3.98 µM | Potency [7] 3.16 µM
inactive: Potency [1]

COc1c(O)cc2c(c1O)[C@@H]1O[C@H](CO)[C@@H](O)[C@H](O)[C@H]1OC2=O
active: Potency [8] 16.6 µM | Potency [5] 20.9 µM | Potency [6] 10.5 µM | Potency [9] 18.7 µM
inactive: Potency [1] | Potency [2] | Potency [3]

CN1CC(=O)N/C1=N/C(=O)Nc1cccc(Cl)c1
inactive: Potency [1] | Potency [2] | Potency [3] | activity (max response) [4] 2.23%

CCO[C@H](Cc1ccc(OCCc2ccc(OS(C)(=O)=O)cc2)cc1)C(=O)O
inactive: Potency [1] | Potency [2] | Potency [3] | activity (max response) [4] 6.74%

CC(C(=O)O)c1ccc(CC2CCCC2=O)cc1 (stereo not drawn)
inactive: Potency [1] | Potency [2] | Potency [3] | activity (max response) [4] 7.96%

CCCC(O)C(CC)CO (stereo not drawn)
inactive: Potency [1] | Potency [2] | Potency [3] | activity (max response) [4] 8.36%

CN1C(=O)CC[C@H]1c1cccnc1
inactive: Potency [1] | Potency [2] | Potency [3] | activity (max response) [4] 2.26%

CCN(CC)CCNC(=O)COc1ccc(Cl)cc1
inactive: Potency [1] | Potency [2] | Potency [3] | activity (max response) [4] 6.48% | Potency [7]

COCC(=O)Nc1c(I)c(C(=O)NCC(O)CO)c(I)c(C(=O)N(C)CC(O)CO)c1I (stereo not drawn)
active: Potency [2] 0.9 nM
inactive: Potency [1] | Potency [3] | activity (max response) [4] -3.53% | Potency [7]

CC[C@@]1(c2ccccc2)NC(=O)N(C)C1=O
inactive: Potency [1] | Potency [2] | Potency [3] | activity (max response) [4] 8.31% | Potency [7]

Cc1cc2c(cc1CC(=O)c1sccc1S(=O)(=O)Nc1onc(C)c1Cl)OCO2
inactive: Potency [1] | Potency [2] | Potency [3] | activity (max response) [4] 2.25% and -17.1% | Potency [7]

CC1(C)O[C@@H]2C[C@H]3[C@@H]4C[C@H](F)C5=CC(=O)C=C[C@]5(C)[C@@]4(F)[C@@H](O)C[C@]3(C)[C@]2(C(=O)CO)O1
inactive: Potency [1] | Potency [2] | activity (max response) [4] -5.78% and 9.51% | Potency [7]
active: Potency [3] 20900 nM

CCOC(=O)[C@H](CCc1ccccc1)N[C@@H](C)C(=O)N1CCC[C@H]1C(=O)O
inactive: Potency [1] | Potency [2] | Potency [3] | activity (max response) [4] 11.5% and -12% | Potency [7]

FC1(F)C(F)(F)C(F)(F)C2(F)C(F)(F)C(F)(F)C(F)(F)C(F)(F)C2(F)C1(F)F (stereo not drawn)
inactive: Potency [1] | Potency [2] | Potency [3] | activity (max response) [4] 5.48%

CCCNC(C)C(=O)Nc1ccccc1C (stereo not drawn)
inactive: Potency [1] | Potency [2] | Potency [3] | activity (max response) [4] 8.91% | Potency [7]

C=CCn1c(=O)n([C@@H]2O[C@H](CO)[C@@H](O)[C@H]2O)c2nc(N)[nH]c(=O)c21
inactive: Potency [1] | Potency [2] | Potency [3] | activity (max response) [4] 10.8%

Nc1ncnc2c1C(=O)N(c1ccc(C3CCC(CC(=O)O)CC3)cc1)CCO2 (stereo not drawn)
inactive: Potency [1] | Potency [2] | Potency [3] | activity (max response) [4] 10.6% | Potency [7]

From PubChem BioAssay (NCATS)
